An excerpt weighted towards active compounds, which were near 12% of everything screened.
Sfp PPTase inh = inhibitors of Bacillus subtilis Sfp phosphopantetheinyl transferase. AID 1490. Q9F4F7. Potency, µM, actives largely listed as inhibitors. Biochemical Sfp PPTase activity, qHTS. 310,000 tested, 3.5% active;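 also: the enzyme is Sfp with the accession as filed and its product quenches rhodamine fluorescence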
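Compounds were incubated with enzyme (final 15 nM) for 15 min at room temperature before substrate addition started the reaction. Fluorescence at 525 nm excitation, 598 nm emission was recorded immediately and after 30 minutes.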
HP1b binding inh = HP1-beta chromodomain-methylated histone interaction inhibition. P83916. AlphaScreen HP1-beta / biotin-H3K9me3 peptide binding. Potency, µM (titrated, usually from 114 µM), hits mostly inhibitors. 390,000 tested, 0.56% active. AID 540317; also: nearly all actives have a fitted effect of over 70% in size
Target sequence (P83916 whole entry, looked up): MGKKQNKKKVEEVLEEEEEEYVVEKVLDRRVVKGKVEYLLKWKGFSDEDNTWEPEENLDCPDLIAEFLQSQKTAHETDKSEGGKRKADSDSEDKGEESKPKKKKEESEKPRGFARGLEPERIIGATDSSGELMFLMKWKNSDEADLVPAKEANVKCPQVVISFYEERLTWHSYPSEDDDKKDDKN
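Compound inhibition of the preformed complex between 50 nM HP1-beta and 50 nM biotinylated H3K9me3 peptide was read by AlphaScreen. Buffer was PBS pH 7.4 with 0.01% Tween-20. Incubations ran 30 min at room temperature, with 10 ug/mL donor/acceptor beads.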
L3MBTL1 block = blocks human L3MBTL1; Q9Y468; AID 485360; AlphaScreen L3MBTL1–H3K9me1 peptide binding; Potency, µM (series often up to 57.1 µM), actives largely listed as inhibitors; 230,000 tested, 0.66% active; also: nearly all actives have a fitted effect of over 60% in size
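First, the protein-peptide complex forms for 30 min at room temperature (L3MBTL1 50 nM, biotinylated H3K9me1 peptide 75 nM). Next, compounds are pin-transferred and incubated 30 min. Finally, AlphaScreen beads are added and read after 30 min.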
BAZ2B block = BAZ2B (human) inhibition | 360,000 tested, 4.4% active | Potency, µM (series often up to 114 µM), usual class: inhibitors | AlphaScreen BAZ2B-H3K14Ac peptide displacement; also: nearly all actives have a fitted effect of over 60% in size
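Compounds, titrated to a top concentration of 110 uM, were incubated 30 min at room temperature with preformed BAZ2B/acetyl-K14 H3 peptide complex (50 nM each). Proximity signal was measured by AlphaScreen after 20 min with beads.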
JMJD2A Tudor inh = inhibitors of human JMJD2A Tudor domain | AlphaScreen JMJD2A-Tudor / H3K4me3 peptide binding | Potency, µM (doses to about 114 µM), actives largely listed as inhibitors | 390,000 tested, 4.4% active; also: nearly all actives have a fitted effect of over 50% in size
G9a block = G9a (human) methyltransferase inhibition; 350,000 tested, 8.8% active; Potency, µM (doses to about 102 µM), usual class: inhibitors; Q96KQ7; AID 504332; G9a H3K9 monomethylation, AlphaScreen, 2 h; also: nearly all actives have a fitted effect of over 75% in size
Target sequence (Q96KQ7 913-1193 limits assumed): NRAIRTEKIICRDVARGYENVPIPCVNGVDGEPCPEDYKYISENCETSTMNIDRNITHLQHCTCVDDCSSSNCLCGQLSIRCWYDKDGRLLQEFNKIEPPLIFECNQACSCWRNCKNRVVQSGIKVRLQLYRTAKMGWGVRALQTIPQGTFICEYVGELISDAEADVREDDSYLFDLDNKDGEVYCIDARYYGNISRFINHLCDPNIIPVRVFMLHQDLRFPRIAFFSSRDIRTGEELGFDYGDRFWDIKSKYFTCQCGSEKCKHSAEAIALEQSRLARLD
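Compounds were preincubated with 20 nM G9a for 15 min, after which biotinylated H3K9 peptide (500 nM) and SAM (20 uM) started a 2 h room-temperature reaction. Monomethylated product was quantified by antibody-based AlphaScreen chemiluminescence.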
Of the large screens only hits and unclear results are named; the others gave an inactive call; ! = not confirmed by another sample. Calls follow the shape of the dose curve; as a rule, active = well fitted curve in the direction sought with a large enough effect; inconclusive = small, poorly fitted or top-dose-only effect, or another doubt; inactive = no such curve, though single readings can be large; an effect the other way counts as inactive or inconclusive.

CCOC(=O)c1[nH]c2c(c1Cc1ccccc1)C(=O)CC(c1ccc(C(C)(C)C)cc1)C2 (configuration not stated)	none (no result: Sfp PPTase inh, L3MBTL1 block)
CCCCCC(=O)NC(=S)Nc1cccc(C(C)=O)c1	none
CC(C)Oc1ccc(C(=O)N(Cc2ccco2)Cc2cccs2)cc1	none (no result: Sfp PPTase inh, L3MBTL1 block)
Cc1nc2ccc(NC(=O)/C=C/C(=O)O)cc2nc1C	none (no result: L3MBTL1 block)
CCc1ccc(CSc2nc(-c3ccccc3F)nc3c2Cc2c(CO)cnc(C)c2O3)cc1	none (no result: Sfp PPTase inh, L3MBTL1 block)
O=C(CC1C(=O)NCCN1Cc1ccccc1C(F)(F)F)NCCN1CCCCC1=O (configuration not stated)	G9a block 40µM (no result: L3MBTL1 block)
COc1ccccc1CNc1ccnc(-c2ccc(C(=O)N(C)C)cc2)n1	none (no result: HP1b binding inh, L3MBTL1 block, BAZ2B block, JMJD2A Tudor inh)
O=C(O)CSc1nnnn1C1CCCCC1	JMJD2A Tudor inh 28µM
COc1ccc(OC)c(NC(=O)C(OC(=O)CNC(=O)c2ccccc2)c2ccccc2)c1 (configuration not stated)	none (no result: Sfp PPTase inh, HP1b binding inh, L3MBTL1 block, BAZ2B block, G9a block)
COc1cc(Cl)c(C)cc1NCC(=O)Nc1cccc(S(=O)(=O)N2CCCC2)c1	BAZ2B block inconclusive, JMJD2A Tudor inh inconclusive, G9a block 11µM (no result: Sfp PPTase inh)
Cc1cccc(-n2c(CNC(=O)Cc3ccccc3)n[nH]c2=S)c1	JMJD2A Tudor inh 4µM, G9a block 20µM
CCCN(CCC)C(=O)Cn1c(=O)c2sccc2n2c(=S)sc(-c3ccccc3)c12	G9a block inconclusive
CCCn1c(=O)c2sccc2n2c(CCCC(=O)Nc3cccc(CC)c3)nnc12	none (no result: Sfp PPTase inh, L3MBTL1 block)
COC(=O)c1ccc(NC(=S)Nc2ccccc2)cc1	L3MBTL1 block inconclusive
Cc1ccc(S(=O)(=O)Nc2ccc(N3CCCCC3)cc2)cc1	HP1b binding inh inconclusive, BAZ2B block 35µM, JMJD2A Tudor inh inconclusive, G9a block 22µM
O=C(NCc1cccc(Cl)c1)c1cccc(C(F)(F)F)c1	none
Oc1ccc(/C=N/Nc2ccc3ccccc3c2)c(O)c1	Sfp PPTase inh 50.1µM, HP1b binding inh inconclusive, BAZ2B block inconclusive, JMJD2A Tudor inh inconclusive, G9a block 6.31µM
CCCc1cc(=O)[nH]c2nnc(SCC(=O)NC3CCCC3)n12	G9a block 18µM (no result: Sfp PPTase inh)
O=c1cc(-c2ccccc2)[nH]c2ccc(F)cc12	G9a block 79µM!
COc1cccc2sc(N(CCN(C)C)C(=O)/C=C/c3cccs3)nc12	G9a block 15.8µM (no result: L3MBTL1 block, BAZ2B block)
CC1CCCCN1S(=O)(=O)c1cccc2cccnc12 (configuration not stated)	G9a block 32µM
CCOC(=O)c1cc(CC)sc1/N=C/C1C(=O)CC(C)(C)CC1=O	none
CNc1ccc(Br)cc(C(=O)/C=C/c2ccc(Cl)cc2Cl)c1=O	Sfp PPTase inh 14µM, HP1b binding inh inconclusive, BAZ2B block inconclusive, JMJD2A Tudor inh 56µM, G9a block 35µM
Cc1ccc(NCc2ccccc2-c2nnc(-c3ccccc3Cl)o2)c(C)c1	BAZ2B block inconclusive, JMJD2A Tudor inh inconclusive (no result: Sfp PPTase inh, L3MBTL1 block)
Cc1ccc(NC(=O)COC(=O)C2CC3C=CC2C3)cc1S(=O)(=O)N1CCCCC1 (configuration not stated)	JMJD2A Tudor inh 56µM
CCOc1ccc(-n2c(Cc3cc(=O)[nH]c(=O)[nH]3)nnc2SCC(N)=O)cc1	BAZ2B block inconclusive, G9a block 45µM (no result: L3MBTL1 block)
COc1ccc(CNc2ccc(S(N)(=O)=O)cc2)cc1	none
CN1C(=O)c2ccccc2Sc2ccc(C(=O)O)cc21	none (no result: L3MBTL1 block)
Oc1c(C(c2ccc(Cl)cc2Cl)N2CCOCC2)sc2nc(-c3ccco3)nn12 (configuration not stated)	BAZ2B block inconclusive (no result: Sfp PPTase inh, L3MBTL1 block)
Clc1ccc(SCCn2ccnc2)cc1	HP1b binding inh inconclusive, BAZ2B block 56µM, JMJD2A Tudor inh 3.5µM, G9a block 32µM
O=C(NCC(c1ccco1)N1CCc2ccccc21)c1ccccc1F (configuration not stated)	HP1b binding inh inconclusive, BAZ2B block inconclusive, JMJD2A Tudor inh inconclusive, G9a block 56.2µM (no result: Sfp PPTase inh)
Cc1cc(C)cc(NS(=O)(=O)c2ccc3c(c2)NC(=O)C(C)S3)c1 (configuration not stated)	G9a block inconclusive (no result: Sfp PPTase inh, L3MBTL1 block)
NC(=S)N/N=C/c1ccccc1O	L3MBTL1 block inconclusive, BAZ2B block 35.5µM, JMJD2A Tudor inh 89.1µM
COc1ccc(S(=O)(=O)Nc2cccc(-c3ccc(N4CCC(C)CC4)nn3)c2)cc1OC	none (no result: Sfp PPTase inh, L3MBTL1 block)
CCOC(=O)c1cc2c(N)c(C(=O)c3ccc(Br)cc3)sc2[nH]c1=O	Sfp PPTase inh 28µM, G9a block 50µM
COc1cccc(/C=N/N2C(=O)NC3(CCCCC3)C2=O)c1O	G9a block 16µM (no result: L3MBTL1 block)
Cn1c(SCC(=O)Nc2nncs2)nnc1C1CC1	BAZ2B block 50.1µM, JMJD2A Tudor inh 56.2µM (no result: L3MBTL1 block, G9a block)

Source: PubChem
